# From PubChem BioAssay
# Some of the results follow. The source made the active and inactive calls. Cut-off read from the data, not from the text of the source, unless noted: active = activity above about 50%; inactive = the rest.
# Tests used:
# [1] = HIF-2a reporter inhibitor retest, confirmation, luminescence, 786-0 RCC cells (AID 651580;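 active = mean inhibition across four replicates of at least 40 percent at the single tested concentration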); settings: HIF-2a luciferase reporter luminescence, overnight, at 18.8 µM, stronger effect = higher value
# [2] = HIF-1a luciferase reporter signal reduction – MiaPaCa-2 cells, single concentration, counter-screen for HIF-2a inhibitor project, confirmation (AID 651589;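 active = mean inhibition of the reporter signal across four replicates at the single tested dose of 50% or more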); settings: MiaPaCa-2 HIF-1a luciferase reporter, desferoxamine, overnight; at 18.8 µM; stronger effect = higher value
# [3] = inhibitors of PAF-induced NFkB signaling in CF airway cells, dose response, cell-based, uHTS hits, panel, cytotoxicity readout (AID 624344); settings: CF bronchial epithelial cells, PAF-induced NFkB reporter inhibition, with PAF, run 1; at 79 µM (top of the series) unless noted
# [4] = as above; settings: CF bronchial epithelial cells, PAF-induced NFkB reporter inhibition, with PAF, run 2; at 79 µM (top of the series) unless noted
# [5] = target: Tumor necrosis factor receptor superfamily member 10B (Homo sapiens) (UniProt O14763); assay: caspase-8 TRAIL sensitization, hit retest, confirmation, cell-based, NB7+caspase-8, with/without TRAIL, luminescence panel (AID 651596); settings: NB7 neuroblastoma + caspase-8, TRAIL sensitization, luminescence viability, with TRAIL, mean of runs, at 10 µM, stronger effect = higher value
# Sequence of Tumor necrosis factor receptor superfamily member 10B (Homo sapiens) (O14763 whole entry, looked up): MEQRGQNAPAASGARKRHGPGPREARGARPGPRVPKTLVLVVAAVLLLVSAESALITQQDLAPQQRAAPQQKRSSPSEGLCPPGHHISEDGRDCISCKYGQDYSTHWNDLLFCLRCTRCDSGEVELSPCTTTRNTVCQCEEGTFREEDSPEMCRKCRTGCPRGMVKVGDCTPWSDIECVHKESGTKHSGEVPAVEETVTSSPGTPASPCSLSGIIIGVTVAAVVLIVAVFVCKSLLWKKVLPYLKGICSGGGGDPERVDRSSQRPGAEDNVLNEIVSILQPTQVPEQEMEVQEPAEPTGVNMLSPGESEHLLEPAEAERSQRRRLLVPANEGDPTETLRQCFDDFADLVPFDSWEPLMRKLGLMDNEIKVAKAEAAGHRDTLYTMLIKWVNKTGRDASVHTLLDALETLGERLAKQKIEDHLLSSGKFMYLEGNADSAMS
# [6] = as above; settings: NB7 neuroblastoma + caspase-8, without TRAIL, luminescence viability, without TRAIL, mean of runs, at 10 µM
compound,measurement,setting,value
COCC(C)n1c(C)cc(C(=O)COc2ccc(C)nc2[N+](=O)[O-])c1C (centres undefined),inhibition,[1],55% (active)
same,inhibition,[2],41.4% (inactive)
Cc1ccc(C(=O)Nc2cccc(C(F)(F)F)c2)cc1NC(=O)c1nccnc1N,inhibition,[3],75.2%
same,inhibition,[4],76%
same,activity,[5],50.6%
same,activity,[6],39%
CCOc1ccc(CNC(=O)C2CCCN(c3nnc(C)c4c(C)n(-c5ccccc5)nc34)C2)cc1 (centres undefined),inhibition,[1],6.1% (inactive)
same,inhibition,[2],-3.66% (inactive)
O=C(CN1CCN(C2CCS(=O)(=O)C2)CC1)N1N=C(c2ccc(Cl)cc2)CC1c1ccco1 (centres undefined),inhibition,[1],-11% (inactive)
same,inhibition,[2],74.8% (active)
Cc1ccc(NC(=S)NC(NC(=O)Cc2cccc3ccccc23)C(Cl)(Cl)Cl)cc1 (centres undefined),inhibition,[1],-32.9% (inactive)
same,inhibition,[2],98.7% (active)
O=C1C=C(c2ccc(Cl)cc2)C(=O)N1Nc1ccccc1,inhibition,[1],95.2% (active)
same,inhibition,[2],41% (inactive)
COc1ccc(OC)c(N(CCN2C(=O)c3ccccc3C2=O)C(=O)CCl)c1,inhibition,[3],106%
same,inhibition,[4],101%
same,activity,[5],98.7%
same,activity,[6],97.6%
COc1cc2c(cc1O)C(SC)=NC(C)(C)C2,inhibition,[1],2.51% (inactive)
same,inhibition,[2],66.5% (active)
COc1ccc(-c2cc(-c3nc4ccccn4c3NCc3ccccc3)ccc2OC)cc1,inhibition,[3],105%
same,inhibition,[4],96.6%
same,activity,[5],93.2%
same,activity,[6],88.6%
CCN(CC)CCCC(C)n1c2nc(=O)[nH]c(=O)c-2nc2cc(Cl)ccc21 (centres undefined),inhibition,[1],97.9% (active)
same,inhibition,[2],50% (inactive)
Cc1cc(Cl)c(S(=O)(=O)Nc2ccc3c(c2)OCCO3)cc1OCC(N)=O,inhibition,[1],46.5% (active)
same,inhibition,[2],52.6% (active)
Cc1ccccc1/C=C/c1nc2ccccc2c(=O)[nH]1,activity,[5],56.1%
same,activity,[6],58.7%
COc1cccc(/C=C2\CCc3ccccc3C2=O)c1,activity,[5],83.4%
same,activity,[6],78.5%
COc1cc(NC(=O)c2cc3cccc(OC)c3o2)cc(C(=O)Nc2cccc(C(F)(F)F)c2)c1,activity,[5],36.8%
same,activity,[6],33.5%
O=C(Nc1ccc2[nH]ccc2c1)c1ccc(F)cc1,activity,[5],89.7%
same,activity,[6],87%
O=C(CN1C(=O)c2ccccc2S1(=O)=O)c1ccc(Cl)cc1Cl,activity,[5],64.3%
Cc1onc(C(=O)N2CCN(C(c3ccccc3)c3ccccc3)CC2)c1[N+](=O)[O-],activity,[5],99.8%
same,activity,[6],97%
CN(C)CCNC(=O)c1cccc(-c2cnc3c(NC=O)cc(-c4cccc(C(F)(F)F)c4)cn23)c1,inhibition,[1],8.84% (inactive)
same,inhibition,[2],106% (active)
same,activity,[5],46.6%
same,activity,[6],90.8%
Cc1cccc(N(Cc2ccccc2)C(=O)CCl)c1,activity,[5],99%
same,activity,[6],99.1%
O=S(=O)([N-]c1nc2ccccc2nc1-[n+]1ccc(Cc2ccccc2)cc1)c1ccc(Br)s1,inhibition,[1],-48.2% (inactive)
same,inhibition,[2],79.1% (active)
CCOC(=O)CSc1nc2cc(OC)ccc2cc1C#N,activity,[5],74.7%
same,activity,[6],80.4%
CC(C)C[C@@H](N)c1nnc(SCC(=O)c2ccc(Cl)cc2)o1,inhibition,[1],80% (active)
same,inhibition,[2],-10.2% (inactive)
CCC(C)(C)c1ccc(Oc2ccc(NC(=O)COC(=O)C3=COCCO3)cc2)cc1,inhibition,[1],97.8% (active)
same,inhibition,[2],92.9% (active)
Cc1coc2c(O)cc3c(c12)OC1(N2CCCCC2)C(=O)NCCCC31 (centres undefined),inhibition,[1],1.41% (inactive)
same,inhibition,[2],107% (active)
CC(/C=N/NC(=O)c1cccs1)=C\c1ccccc1,activity,[5],61.9%
CS(=O)(=O)N(Cc1ccc(Cl)cc1)c1ccc(C(=O)NCCSCc2ccco2)cc1,inhibition,[1],-0.82% (inactive)
same,inhibition,[2],45.5% (inactive)
O=C(N/N=C/c1cccc(NC(=O)c2ccc(Cl)cc2)c1)c1ccc(O)cc1,activity,[5],58.4%
same,activity,[6],42%
O=[N+]([O-])/C=C/c1ccc2c(ccn2Cc2ccccc2)c1,inhibition,[1],45.4% (active)
same,inhibition,[2],104% (active)
COc1ccc(C)c2sc(N(CCCN(C)C)C(=O)c3ccc(S(=O)(=O)N4CCc5ccccc5C4)cc3)nc12,activity,[5],95.1%
same,activity,[6],99.4%
O=C(Nc1ccccc1)c1nnsc1S(=O)(=O)c1ccc(Cl)cc1,inhibition,[1],47.1% (active)
same,inhibition,[2],-5.15% (inactive)
CCN1CCN(CCNC(=O)c2ccc3c(c2)NC(=O)/C(=C\c2cccc(Cl)c2)S3)CC1,inhibition,[1],-18.3% (inactive)
same,inhibition,[2],108% (active)
CCOc1ccc(C(C)=O)cc1COC(=O)c1cnc(Cl)c(Cl)c1,activity,[5],97.6%
same,activity,[6],79.1%
CC(=O)c1cc(F)ccc1OCC(=O)Nc1ccc2c(c1)OCO2,activity,[5],72.3%
same,activity,[6],68.3%
CC[C@@H](C)[C@H](NC(=O)CCc1c(C)c2cc3c4c(oc3c(C)c2oc1=O)CCCC4)C(=O)O,inhibition,[1],68.5% (active)
same,inhibition,[2],44.4% (inactive)
Cc1ccccc1NC(=O)Cc1nc(COC(=O)c2ccc(S(C)(=O)=O)c([N+](=O)[O-])c2)cs1,activity,[5],80.5%
same,activity,[6],93.9%
Cc1nc(SCCC(=O)O)c2cc(-c3ccccc3)sc2n1,activity,[5],59%
FC(F)(F)c1nnc(-c2ccccc2)nc1Sc1ccc(Cl)cc1,activity,[5],42.7%
same,activity,[6],46.2%
O=C(CCl)N(Cc1cccc([N+](=O)[O-])c1)c1cccc(Cl)c1,inhibition,[1],62.8% (active)
same,inhibition,[2],107% (active)
same,activity,[5],99.1%
same,activity,[6],99.6%
FC(F)(F)c1cccc(Sc2nc(-c3ccccc3)nnc2C(F)(F)F)c1,activity,[5],42.5%
same,activity,[6],60.4%
COc1ccc(-c2ccc3ccccc3n2)cc1,activity,[5],32.4%
same,activity,[6],16%
COc1ccc(C(=O)Nc2nnc(SCC(=O)NC3CCCC3)s2)c(OC)c1,activity,[5],74.1%
same,activity,[6],69.8%
CCOC(=O)C(=Cc1ccccc1OC)C(=O)OCC,inhibition,[1],57.5% (active)
same,inhibition,[2],75.7% (active)
CC[C@]12c3[nH]c4ccc(Cl)cc4c3CCN1C(=O)[C@@H](CC(=O)NCc1cccc(C(F)(F)F)c1)C[C@@H]2C(=O)N1CCN(C(=O)c2ccco2)CC1,activity,[5],71%
same,activity,[6],68.7%
Cc1ccc(C)c(C(=O)O/N=C(\N)c2ccc(Br)cc2)c1,activity,[5],80.1%
same,activity,[6],78.7%
COC(=O)CCNc1ccc2c(c1)OCCO2,inhibition,[1],50.7% (active)
same,inhibition,[2],56.6% (active)
N#C/C(=C/c1cccc([N+](=O)[O-])c1)c1nnc2n1CCCCC2,inhibition,[1],23.5% (inactive)
same,inhibition,[2],11.7% (inactive)
COc1ccc(-c2oc3ncnc(NCCCO)c3c2-c2ccc(OC)cc2)cc1,inhibition,[1],37.9% (inactive)
same,inhibition,[2],82.4% (active)
COc1ccccc1C=NN=C(NN=Cc1ccccc1OC)NN=Cc1ccccc1OC,activity,[5],78%
same,activity,[6],65.6%
COc1ccc(CC(N)c2csc(NC(=O)Nc3ccc(C(C)C)cc3)n2)cc1 (centres undefined),inhibition,[1],3.55% (inactive)
same,inhibition,[2],101% (active)
same,activity,[5],82.5%
same,activity,[6],97.2%
O=C1c2ccccc2S(=O)(=O)c2cc(N3CCOCC3)ccc21,activity,[5],73.2%
same,activity,[6],73.9%
Cc1ccc(C(=O)N/N=C\c2ccc[nH]2)cc1[N+](=O)[O-],activity,[5],80.7%
same,activity,[6],79.4%
N/C(=N\OC(=O)c1ccccc1Cl)c1cccnc1,activity,[5],67.2%
same,activity,[6],70.6%
CCOC(=O)c1c(C)oc2c(F)c(F)c(F)c(F)c2c1=O,activity,[5],99.2%
same,activity,[6],99.2%
O=C1C(=C2CCc3ccccc32)Cc2ccccc21,activity,[5],41.5%
same,activity,[6],48.9%
CCOC(=O)NC(=O)CSc1nc(C)cc(C)c1C#N,activity,[5],71%
same,activity,[6],61.4%
CCN1CCN(Cc2ccc(NC(=O)c3cc(NC(=O)c4cncc(-c5cccs5)c4)cc(OC)c3)cc2C(F)(F)F)CC1,activity,[5],68%
same,activity,[6],91.9%
N#Cc1cc2c(nc1SCC(=O)Nc1nccs1)CCCCC2,activity,[5],67.8%
same,activity,[6],69.2%
Cc1ccc(NC(=O)c2ccc3c(c2)OCCO3)cc1,activity,[5],76%
same,activity,[6],73.2%
CC(C)c1ccc(NC(=O)Nc2nc(C(N)CCc3ccccc3)cs2)cc1 (centres undefined),activity,[5],86.8%
same,activity,[6],98.2%
O=Nc1c2cc(-c3ccccc3)[nH]nc-2c2ccccc12,activity,[5],78.8%
same,activity,[6],78.7%
Cc1nc(-c2ccc(C(=O)Nc3cccc(F)c3)cc2)cs1,activity,[5],76.6%
same,activity,[6],73.5%
COc1cc(OC)cc(-c2cc3ccc(F)cc3cn2)c1,activity,[5],65.9%
same,activity,[6],60.2%
O=C(N/N=C/c1ccccc1[N+](=O)[O-])c1ccc2c(c1)OCCO2,activity,[5],95.4%
same,activity,[6],94.5%
Cc1csc(NC(=S)NC(=O)c2ccccc2)n1,activity,[5],67.7%
same,activity,[6],53.1%
CN1CCN(C(=O)C2=NOC3(C2)C(=O)Nc2ccccc23)CC1 (centres undefined),activity,[5],-0.15%
same,activity,[6],70.2%
c1c2c(cc3sc(N4CCCCC4)nc13)OCO2,activity,[5],56%
same,activity,[6],44.2%
C/C=C/c1ccc(OCCCNC2CCCC2)c(OC)c1,activity,[5],1.5%
same,activity,[6],-12.4%
COc1ccc(C2CC(c3cccs3)=NN2C(=O)CCl)cc1OC (centres undefined),activity,[5],98.7%
same,activity,[6],98.7%
Cc1ccc(C2=NS(=O)(=O)N(C)C(C(=O)NCc3cccs3)=C2)cc1,activity,[5],5.95%
same,activity,[6],0.8%
CCCCCCCC(=O)Nc1ccc(C(=O)N/N=C/c2cccc([N+](=O)[O-])c2)cc1,activity,[5],69.3%
same,activity,[6],75.9%
CCN1CCN(Cc2ccc(NC(=O)c3cc(NC(=O)c4cc5cccc(OC)c5o4)cc(OC)c3)cc2C(F)(F)F)CC1,activity,[5],59.2%
same,activity,[6],79.5%
Cc1ccc(C(C)C)c(OCC(=O)Nc2ccc3c(c2)nc(CCN2CCCCC2)n3C)c1,activity,[5],7.92%
same,activity,[6],39.4%
Cc1cc2[nH]c3c4ccccc4nc(C)c3c2cc1C,activity,[5],99.5%
same,activity,[6],99.8%
O=Cc1s/c(=N\S(=O)(=O)c2ccccc2)n(CCCCl)c1Cl,activity,[5],94.2%
same,activity,[6],88.6%
Clc1ccccc1-c1nnc(-c2ccc3c(c2)OCO3)o1,activity,[5],53.9%
same,activity,[6],50.7%
CC(C)(C)C1CCc2sc(C(=O)NNC(=O)CCl)cc2C1 (centres undefined),activity,[5],98.8%
same,activity,[6],95.6%
O=C1Nc2ccccc2N(C(=O)c2c(F)cccc2F)C1c1nc2ccccc2[nH]1 (centres undefined),activity,[5],47.6%
same,activity,[6],60.3%
CN(C)c1cccc(C(=O)N/N=C/c2ccsc2)c1,activity,[5],65%
same,activity,[6],40.4%
COc1ccccc1NC(=O)c1nc(S(=O)(=O)Cc2ccccc2)ncc1Cl,activity,[5],90.7%
same,activity,[6],99.2%
O=c1c2[nH]c3ccccc3c2ncn1C1CCCCC1,activity,[5],75.2%
same,activity,[6],74.8%
COc1cc(C2Nc3ccccc3C(=O)N2c2ccc3c(c2)OCCO3)ccc1OCC(C)C (centres undefined),activity,[5],64.9%
same,activity,[6],63.5%
C(=N\NC1=Nc2cccc3cccc1c23)/c1ccccn1,activity,[5],50.6%
same,activity,[6],43%
Cc1cccc(-c2cc3nc(-c4ccccc4)cc(=O)n3[nH]2)c1,activity,[5],50%
same,activity,[6],55.2%
O=C(NCCc1cccc(Cl)c1)c1ccc2c(c1)OCO2,activity,[5],47.7%
same,activity,[6],39.4%
CCN(CC)S(=O)(=O)c1cc(C(=O)OCC(=O)Nc2ccc(-c3nc4ccc(C)cc4s3)cc2)ccc1F,activity,[5],73.7%
same,activity,[6],74.2%
